GCN5L2 inh: GCN5L2 (KAT2A) acetyltransferase inhibition; Q92830; GCN5L2 HAT assay, ThioGlo1 CoA-SH fluorescence; Potency, µM (top dose mostly 58.9 µM), inactives show at the top dose activity change, negative = inhibition, hits mostly inhibitors; 390,000 tested, 0.21% active; AID 504327
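GCN5L2 (20nM final) in 50mM HEPES, 0.1mM EDTA pH 7.5, 0.01% Tween-20 was preincubated 15 min at room temperature with compound, then given ThioGlo1 (50uM), H3(1-25) peptide (75uM) and acetyl-CoA (70uM); CoA-thiol fluorescence (Ex340/Em540) was read at 0 and 20 min.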
VDR inhibitor: vitamin D3 receptor (human) inhibition; P11473; VDR-SRC2-3 peptide fluorescence polarization, 2 h; Potency, µM, inactives show max response, negative = inhibition, usual class: inhibitors; 400,000 tested, 0.93% active; AID 504847
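Fluorescence polarization assay measuring small-molecule disruption of VDR binding to the coregulator peptide SRC2-3. Compounds were pin-transferred (23 nl) into the reagent mix and incubated 2 h at room temperature before reading.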
TDP1 block: blocks human tyrosyl-DNA phosphodiesterase 1; Potency, µM (top dose mostly 130 µM), for inactives: top-dose activity change, negative = inhibition, hits mostly inhibitors; AID 485290; recombinant TDP1, AlphaScreen DNA substrate cleavage; Q9NUW8; 350,000 tested, 0.28% active; further: nearly all actives have a fitted effect of over 40% in size
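Steps: enzyme plus compound, 15 min RT; add biotin/phosphotyrosine-FITC oligonucleotide (15 nM final), react 5 min; add donor/acceptor beads (10 ug/ml final), 10 min; read AlphaScreen. Tdp1 at 1 nM final.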
TDP1 cell noCPT: qHTS for Inhibitors of human tyrosyl-DNA phosphodiesterase 1 (TDP1): qHTS in cells in absence of CPT; Potency, µM (doses to about 46.2 µM), without a hit: top-dose activity change, negative = growth inhibition, most hits filed as inhibitors; 420,000 tested, 15% active; DT40 Tdp1-/- hTDP1 cells, no CPT, ATP luminescence, 48 h; AID 686978, 2013; further: nearly all actives have a fitted effect of over 55% in size
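Chicken DT40 Tdp1-/- cells stably complemented with human TDP1 were seeded at 400 cells/well with DMSO in place of 20 nM camptothecin. After compound pinning, cells grew at least 48 hr at 37 °C; viability read by CellTiter-Glo luminescence.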
PLK1 PBD inh: PLK1 (human) polo-box domain binding inhibition; P53350; Plk1 PBD binding of FITC phosphopeptide, fluorescence polarization; Potency, µM, for the others: max response, negative = inhibition, actives largely listed as inhibitors; 360,000 tested, 2.8% active; further: series mostly up to about 57 µM; nearly all actives have a fitted effect of over 65% in size
Target sequence (P53350 whole entry, looked up, the tested form may be a part): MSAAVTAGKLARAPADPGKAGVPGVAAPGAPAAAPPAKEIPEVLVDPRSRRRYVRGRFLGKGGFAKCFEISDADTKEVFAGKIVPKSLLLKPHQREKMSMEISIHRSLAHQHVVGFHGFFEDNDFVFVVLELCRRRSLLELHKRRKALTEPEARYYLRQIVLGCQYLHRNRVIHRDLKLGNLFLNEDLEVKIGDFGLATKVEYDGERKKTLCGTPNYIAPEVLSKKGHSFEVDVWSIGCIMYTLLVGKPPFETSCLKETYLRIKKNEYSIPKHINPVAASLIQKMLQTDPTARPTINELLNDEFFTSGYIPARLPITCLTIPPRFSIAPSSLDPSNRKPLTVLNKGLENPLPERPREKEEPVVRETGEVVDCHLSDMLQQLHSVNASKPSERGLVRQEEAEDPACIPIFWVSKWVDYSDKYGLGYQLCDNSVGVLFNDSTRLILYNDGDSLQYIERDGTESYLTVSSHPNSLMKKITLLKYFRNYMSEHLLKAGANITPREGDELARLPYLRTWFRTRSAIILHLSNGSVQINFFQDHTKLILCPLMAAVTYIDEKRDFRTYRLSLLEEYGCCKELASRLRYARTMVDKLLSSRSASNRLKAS
TDP1 cell CPT: growth inhibition of DT40 Tdp1-/-;hTDP1 cells with camptothecin (screen for TDP1 inhibitors); chicken DT40 Tdp1-/-;hTDP1 cells + 20 nM CPT, ATP luminescence, 48 h; Potency, µM (series often up to 46.2 µM), without a hit: at the highest dose activity change, negative = growth inhibition, hits mostly inhibitors; 420,000 tested, 12% active; AID 686979; further: nearly all actives have a fitted effect of over 55% in size
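Chicken DT40 Tdp1-/- cells stably complemented with human TDP1 were seeded at 400 cells/well in medium containing 20 nM camptothecin, exposed to pin-transferred compounds, and grown at 37 °C for at least 48 hr. Viability was read as ATP luminescence.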
The depositor's hits bear a star; ? = inconclusive; / = not tested or not shown; [ ] = dose if it differs, or a comment. This is a sample that favours compounds with a hit; in the whole collection about 18% have one here. The call rests on the fitted dose curve; in most records, active means well fitted curve in the direction sought with a large enough effect; inconclusive means small, poorly fitted or top-dose-only effect, or another doubt; inactive means no such curve, though single readings can be large; an effect the other way counts as inactive or inconclusive. On the % scale 0 is the no-effect control and ±100 the full control effect; potency means the concentration at half of the fitted maximal effect.

SMILES	GCN5L2 inh	VDR inhibitor	TDP1 block	TDP1 cell noCPT	PLK1 PBD inh	TDP1 cell CPT
CCCn1cc(S(=O)(=O)c2cccc(Cl)c2)c(=O)c2cc(F)c(N3CCCC3)cc21	-4%	10%	1%	?	/	?
CCOC(=O)N1CCN(Cc2ccc3c(c2)CN(C(=O)c2noc4c2CCCC4)CCO3)CC1	/	/	/	21µM*	/	-13%[9.04 µM]
CCOC(=O)c1ccc(CC(=O)c2ccc(O)cc2O)o1	-6%	8%	-2%	13µM*	-1%	?
O=C(O)Cn1nnc(-c2ccc(OCc3ccccc3)cc2)n1	/	6%	/	-7%	-2%	-14%
Cc1c(C(=O)N2CCCCC2c2cccnc2)sc2ncnc(NCc3cccs3)c12 (stereo unspecified)	/	/	/	?	/	-3%
CC1=NN(c2ccccc2)C(=O)/C1=C\N(O)c1ccccc1	-12%	-28%	/	-57%	?	-24%
CCN(CC(=O)NCc1ccc(Cl)cc1)C(=O)c1cc(S(=O)(=O)NCc2ccccc2)ccc1C	-4%	-16%	0%[56.1 µM]	21µM*	-5%	?
COCCNC(=S)N/N=C(\C)c1ccc(Cl)s1	-20%	5%	11%	21µM*	-3%	?
COc1ccc(C2C(Oc3ccccc3C)C(=O)N2Cc2ccc(F)cc2)cc1OC (stereo unspecified)	-10%	9%	0%	?	-6%	?
COc1cccc(N2CCN(C(=O)Cn3ncc4c(=O)oc5ccccc5c43)CC2)c1	2%	-13%	4%	18µM*	/	16µM*
CCOc1ccc(-c2c(C(=O)N/N=C/c3c[nH]c4ccccc34)nnn2-c2nonc2N)cc1	?	14%	2%	16µM*	-16%	?
COc1cc(/C=C2\SC(N)=NC2=O)cc(OC)c1	-12%	?	-17%	?	13µM*	18µM*
O=S1(=O)C2CC3C=CC2(O3)C(O)C(Cc2ccccc2)N1Cc1cccc(C(F)(F)F)c1 (stereo unspecified)	/	-15%	9%	/	/	/
CN1CCN(c2ncc3nc(-c4ccc(Cl)cc4)c(=O)n(CCC#N)c3n2)CC1	?	?	/	16µM*	/	?
CCOc1ccccc1Nc1nnc(-c2cc3cc(Cl)ccc3oc2=O)s1	-1%	6%	4%	2.3µM*	/	2.3µM*
C[C@H](NC(=O)c1ccco1)C(=O)Nc1ccc(C#N)cc1	-6%	6%	/	?	-8%	-9%
CCOc1ccc(-c2c(C(=O)N/N=C/c3cccnc3)nnn2-c2nonc2N)cc1	-6%	7%	50µM*	0%	2%	-19%
C#CC(=O)CC1(CN(Cc2ccccc2)C(=O)OC(C)(C)C)CCCCC1	/	?	/	10µM*	12µM*	12µM*
CCN(Cc1ccccc1)c1ccc(/C=N/NS(=O)(=O)c2ccc(C)c([N+](=O)[O-])c2)cc1	-16%	?	1%	23µM*	24µM*	?
Cc1ccc(CNC(=O)CN2N=C(c3ccccc3)CCC2=O)cc1	-28%	1%	5%	-18%	/	-21%
O=[N+]([O-])c1ccc(-c2csc(N3CCc4ccccc4C3)n2)cc1	-6%	-15%	2%	-1%	-8%	-12%
Cc1ccc(C)c(C(=O)Nc2cc(C)nn2-c2nc(C)cc(C)n2)c1	-14%	-11%	6%	5.2µM*	-2%	3.3µM*
Cc1[nH][nH]c(=O)c1N=Nc1ccc(Br)c(Cl)c1	/	-13%	/	23µM*	1%	?
CCn1c(SCC(=O)Nc2ccc(F)cc2)nnc1-c1cnccn1	-1%	6%	0%	15%	-20%	-24%
